# Source: PubChem BioAssay (NCI)
# About 83,000 compounds went through this panel and 20% of them were active in at least one assay; those are over-represented in the sample as a whole.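 Single-dose data. Exposure time 48 hours. Values below 10 considered active.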 A number with no mark means an inactive call. Active and inactive are the calls of the source.
# What was measured:
# Test in all cases: NCI-60 one-dose screen, 48 h (100 = growth as untreated, 0 = no growth, -100 = all killed)
# Settings in all cases: 10 µM unless noted
# [1] = system: NCI-H23 lung
# [2] = system: NCI-H226 lung
# [3] = system: NCI-H322M lung
# [4] = system: HOP-62 NSCLC
# [5] = system: NCI-H460 lung
# [6] = system: HOP-92 NSCLC
# [7] = system: NCI-H522 lung
# [8] = system: A549/ATCC NSCLC
# [9] = system: 786-0 renal
# [10] = system: COLO 205 colon
# [11] = system: DU-145 prostate
# [12] = system: K-562 leukemia
# [13] = system: MALME-3M melanoma
# [14] = system: MDA-MB-231 breast
# [15] = system: RXF 393 renal
# [16] = system: SF-268 CNS
# [17] = system: SF-295 CNS
# [18] = system: SF-539 CNS
# [19] = system: UACC-257 melanoma
# [20] = system: M14 melanoma
SMILES,growth [1],growth [2],growth [3],growth [4],growth [5],growth [6],growth [7],growth [8],growth [9],growth [10],growth [11],growth [12],growth [13],growth [14],growth [15],growth [16],growth [17],growth [18],growth [19],growth [20]
CS(=O)(=O)OCC(COS(C)(=O)=O)C(c1ccccc1)c1ccccc1,96.9%,103%,97.9%,91.2%,110%,85.2%,95.4%,92.3%,99.4%,124%,129%,101%,99.7%,96.5%,97.4%,109%,97.2%,118%,111%,106%
COC(=O)c1oc2c(C(=O)/C=C/c3ccc(OC)cc3)c(OCCN3CCOCC3)ccc2c1C,18.7%,-5.76% (active),0.995% (active),-6.52% (active),-20.9% (active),-44.8% (active),-20% (active),2.83% (active),-6.7% (active),-20.9% (active),1.8% (active),-37.3% (active),-14.1% (active),3.21% (active),-64.4% (active),11.5%,18.3%,-34% (active),55.5%,11.5%
CCCCN(CCCC)c1ccc(C(=N)c2ccc(N(C)C)cc2)cc1,-46.1% (active),-46.4% (active),-32% (active),-84% (active),-88.5% (active),-32.7% (active),-66.1% (active),3.26% (active),-84.4% (active),-93.8% (active),-21% (active),-30.9% (active),-81.6% (active),-76.7% (active),-75% (active),-21.8% (active),-72.1% (active),-89.1% (active),-62.8% (active),-93.3% (active)
COc1ccc(C2=NN(C(=O)COc3ccc(Cl)cc3)C(O)(c3cc(F)c(Cl)cc3Cl)C2)cc1OC (stereo not given),49.7%,82.2%,88.8%,75.4%,32.9%,-44.8% (active),-66.4% (active),81.3%,-74.9% (active),-56.6% (active),9.5% (active),-66.5% (active),6.18% (active),30%,-90.8% (active),4.05% (active),75.7%,30.5%,107%,-13.4% (active)
Nc1nccc2c1ccn2-c1ccc(NC(=O)c2ccc(N3CCOCC3)c(C(F)(F)F)c2)cc1,33%,63.1%,38.9%,-43% (active),1.76% (active),-25% (active),23.1%,11.9%,-45.5% (active),-54.7% (active),48.3%,1.22% (active),-18.1% (active),-3.15% (active),-77.4% (active),18.2%,-59.6% (active),7.48% (active),32.7%,-61.8% (active)
CC(C)CNCC(O)COc1ccc(C(C)(C)c2ccc(OCC(O)CNCC(C)C)cc2)cc1 (stereo not given),84.4%,88.2%,81.3%,64.3%,-22.2% (active),20.2%,26.4%,37.5%,26.1%,-65.8% (active),44.7%,-60% (active),-63.1% (active),-14.4% (active),41.8%,55.3%,32.4%,-41.1% (active),-37.4% (active),-57.5% (active)
CCc1ccc(C2=C/C(=C/c3ccc(Cl)cc3)C(=O)N2CCc2ccc(S(N)(=O)=O)cc2)cc1,34.4%,29.2%,54.3%,34.1%,2.69% (active),15.1%,5.98% (active),13.7%,40%,-35.4% (active),43.8%,11%,41.5%,43.8%,7.12% (active),45.6%,25.9%,56.1%,39.4%,30.6%
C=C(C)[C@@H]1C/C=C(\COC(=O)[C@H](OC(C)=O)C(NC(=O)c2ccccc2)c2ccccc2)CC[C@H]2O[C@]2(C)CC/C=C(\C)CC1 (stereo not given in full),73.7% [5 µM],81% [5 µM],71.6% [5 µM],75.3% [5 µM],64.2% [5 µM],13.3% [5 µM],57.3% [5 µM],73.1% [5 µM],65.7% [5 µM],92% [5 µM],86.6% [5 µM],14.7% [5 µM],86.3% [5 µM],65.2% [5 µM],107% [5 µM],78.9% [5 µM],73.7% [5 µM],81.1% [5 µM],97.5% [5 µM],34.3% [5 µM]
O=C1C(Cl)=C(Nc2cccc3cc4ccccc4nc23)C(=O)c2ccccc21,54.7%,67.2%,51%,45.9%,18.2%,74.9%,22.3%,29.8%,50.1%,12%,44%,27.9%,48.9%,44%,65.2%,45%,53.8%,40.7%,45.6%,56.4%
O=C(Nc1cccc([N+](=O)[O-])c1)Nc1cccc([N+](=O)[O-])c1,28.3%,53%,68%,88.2%,35.2%,2.97% (active),10.1%,60.5%,71.7%,59.1%,42.2%,15.3%,66.9%,88.1%,99.4%,82.6%,34.6%,74.9%,68.1%,44.6%
Cn1cnc([N+](=O)[O-])c1N1c2ccncc2Sc2ccncc21,91.2%,82.1%,110%,93.3%,106%,77.1%,72.5%,104%,110%,89.6%,108%,83.2%,84%,85.1%,100%,101%,86.7%,96.3%,101%,101%
COc1cc(-c2nc3ccccc3s2)ccc1OCc1nc2n(n1)S(=O)(=O)c1ccccc1N2c1ccccc1,109%,95.7%,92.9%,88.2%,110%,70.8%,85.4%,110%,95.1%,113%,110%,81.7%,66.7%,79.5%,114%,102%,107%,104%,112%,120%
Cc1ccc(=O)n(-c2ccc(Br)cc2F)c1,98.4%,85.4%,102%,94%,110%,77.3%,104%,98.7%,99.5%,110%,109%,99.4%,101%,103%,103%,104%,100%,98.9%,102%,97.4%
c1nc(SC2=NCCN2)c2[nH]cnc2n1,46.2%,46.9%,36.3%,23.2%,66.5%,36.2%,25%,82.9%,22.7%,56.8%,37.3%,14.3%,47.3%,37.7%,59.7%,46.5%,29.1%,24.3%,66.8%,14.7%
CCCCCCCCCCCCCCCCNc1ccccc1,102%,99.8%,83.8%,105%,105%,97.7%,64.6%,59.7%,81.4%,113%,107%,79.8%,114%,104%,110%,86.6%,102%,97.1%,82.3%,106%
